# DRD3 agonist: agonists of human D3 dopamine receptor. P35462. AID 652048. max activation, %. 410,000 tested, 0.58% active. D3R DiscoveRx beta-arrestin cells, luminescence, 90 min; in the data active means max activation above about 30%; further: 0% is about no effect
# Target sequence (P35462 whole entry, looked up): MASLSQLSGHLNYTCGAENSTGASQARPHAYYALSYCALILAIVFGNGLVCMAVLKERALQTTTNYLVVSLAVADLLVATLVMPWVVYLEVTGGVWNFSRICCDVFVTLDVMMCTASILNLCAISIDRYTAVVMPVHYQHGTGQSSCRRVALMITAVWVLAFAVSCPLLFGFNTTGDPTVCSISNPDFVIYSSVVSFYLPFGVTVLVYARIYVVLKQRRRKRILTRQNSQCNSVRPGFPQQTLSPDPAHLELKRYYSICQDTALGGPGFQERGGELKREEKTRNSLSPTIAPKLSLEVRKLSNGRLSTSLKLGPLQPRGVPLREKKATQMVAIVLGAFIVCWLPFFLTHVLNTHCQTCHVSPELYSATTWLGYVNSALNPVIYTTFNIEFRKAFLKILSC
#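 Agonist mode: compounds and dopamine controls were applied to plated cells for 90 min at 37 degrees C after an overnight attachment at 1500 cells/well. Luminescent read-out followed 30 - 60 minutes at room temperature with DiscoveRx detection reagent.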
# SW480 rereplic: inducers of DNA re-replication in SW480 colon cancer cells; SW480 DNA re-replication, Hoechst DNA content imaging, 48 h; Potency, µM (top dose mostly 46.1 µM), for inactives: at the top dose re-replication activation, most hits filed as activators; 340,000 tested, 1.8% active; AID 624297; further: potency means the concentration at half of the fitted maximal effect; % of control where 0% means no effect; nearly all actives have a fitted effect of over 55% in size
#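 Compounds, transferred as 23 nL by pin tool, were incubated with cells for 48 hr; DNA content per nucleus was then quantified by Hoechst staining and fluorescence plate imaging.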
# DRD3 antagonist: antagonists of human D3 dopamine receptor. 360,000 tested, 2.5% active. max response, negative = inhibition, %. P35462. D3R cells, DiscoveRx beta-arrestin luminescence, antagonist mode; hits give low values; in the data active means max response below about -50%; inconclusive means no clear call, values can overlap the other calls; further: on the % scale 0 is the no-effect control and ±100 the full control effect
#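 Cells plated overnight at 1500 cells/well, then exposed to library compounds with dopamine controls for 90 minutes at 37 degrees C. DiscoveRx reagent added for 30–60 minutes at room temperature; luminescence read, quantitative HTS format.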
# MCF10A rerep: inducers of DNA re-replication in MCF 10A breast cells | Potency, µM (doses to about 46.1 µM), for inactives: top-dose activity, positive = re-replication, most hits filed as activators | AID 624296 | MCF 10A DNA re-replication, Hoechst nuclear intensity, 48 h | 350,000 tested, 2.9% active; further: potency means the concentration at half of the fitted maximal effect; % of control where 0% means no effect; nearly all actives have a fitted effect of over 50% in size
# KB-3-1 tox: kills parental KB-3-1 adenocarcinoma cells | KB-3-1 viability, CellTiter-Glo ATP luminescence, 72 h | Potency, µM (doses to about 46.1 µM), hits mostly cytotoxic | 400,000 tested, 1.4% active; further: potency means the concentration at half of the fitted maximal effect; on the % scale 0 is the no-effect control and ±100 the full control effect; nearly all actives have a fitted effect of over 60% in size
#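 Multi-concentration cytotoxicity screen in KB-3-1 cells grown in DMEM lacking phenol red with 10% FBS. After 72 h at 37 °C with compound, ATP-dependent luminescence was recorded.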
# KB-V1 cytotox: kills drug-selected multidrug resistant KB-V1 cells; KB-V1 MDR cells viability, CellTiter-Glo, 72 h; Potency, µM (series often up to 46.1 µM), most hits filed as cytotoxic; 400,000 tested, 3.4% active; AID 1347076; further: potency means the concentration at half of the fitted maximal effect; on the % scale 0 is the no-effect control and ±100 the full control effect; nearly all actives have a fitted effect of over 60% in size
#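 qHTS viability screen in drug-selected KB-V1 MDR cells: 72 h compound treatment at 37 degrees C, ATP luminescence end point.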
# * marks the source's active call; other numbers are inactive results; i = inactive; ? = inconclusive; . = no result shown; ! = a repeat was not active; [ ] = remark or other dose. Hits are enriched below; roughly 8.9% of the tested compounds scored in any of these assays. Unless noted, the call rests on the fitted dose curve; in most records, active means well fitted curve in the direction sought with a large enough effect; inconclusive means small, poorly fitted or top-dose-only effect, or another doubt; inactive means no such curve, though single readings can be large; an effect the other way counts as inactive or inconclusive.
SMILES,DRD3 agonist,SW480 rereplic,DRD3 antagonist,MCF10A rerep,KB-3-1 tox,KB-V1 cytotox
CC(Oc1ccc(Cl)cc1Cl)C(=O)Nc1ccncc1 (configuration not stated),3.5,-7.8%[9.22 µM],31.2,?,i,9.2µM*
Cc1ccc(NC(=O)c2cc(S(=O)(=O)N3CCCCC3)cs2)cc1,-14.6,0.3%,-22.1,?,?,14.6µM*
COc1ccc(-c2[nH]ncc2CN2CCC(O)(c3ccc(Cl)cc3)CC2)cc1,-13.0,-3.5%,?,1.7%,i,?
O=C1/C(=C/c2ccncc2)SC(=S)N1N1CCOCC1,14.1,-9.3%,-3.0,2.0%,i,i
CCCCOC(=O)Nc1ccccc1C(=O)N1CCCC1,3.8,?,0.6,?,i,13µM*
Cc1cc(C)nc(SCC(=O)Nc2ccc(S(=O)(=O)NC(C)(C)C)cc2)n1,1.4,1.0%,16.0,-3.2%,i,20.6µM*
Cc1cc(NC(=O)CSc2nc3c(sc4ccccc43)c(=O)n2CCCN2CCOCC2)n[nH]1,-0.7,7.31µM*,-8.1,?,13µM*,i
CCC1Oc2ccc(C)cc2N(CC(=O)NCc2ccc(F)cc2)C1=O (configuration not stated),-1.8,.,.,.,i,i
O=C1Nc2ccc(Br)cc2C1=C1CCCCC1,11.3,?,-1.7,18.4µM*,i,?
CCCOC(=O)N[C@@H]1C(=O)N2C(C(=O)OCCC)=C(C)CS[C@H]12,-16.6,48.7%,-53.2*,15.9%,16.4µM*!,?
O=S(=O)(Nc1cc2nc3ccccc3nc2n1Cc1ccccc1)c1ccc(Cl)cc1,-12.2,10µM*,-4.6,7.31µM*,i,i
CCCn1c(=O)c2sccc2n2c(CCCC(=O)N3CCN(c4cccc(Cl)c4)CC3)nnc12,12.7,.,.,.,.,.
CCN1/C(=C/C=C/c2sc3ccccc3[n+]2CC)Sc2ccccc21,-10.1,-7.9%,10.3,-6.0%,16.4µM*,?
C=CCc1cccc(/C=N/NC(=O)C(C)Nc2cccc(C)c2)c1O (configuration not stated),-20.0,3.26µM*,-28.6,6.9%,?,i
C=CCc1cccc(/C=N/NC(=O)CCCNc2ccc(C)cc2)c1O,-9.3,?,?,?,?,23.1µM*
Cc1ccc(N(Cc2ccc(C(=O)NC3CCCCC3)cc2)S(C)(=O)=O)cc1C,0.0,?,22.9,?,i,?
Cc1cccn2c(=O)c3cc(C(=O)NCCN4CCOCC4)c(=N)n(CCc4ccccc4)c3nc12,1.3,2.59µM*,-4.3,2.59µM*,i,?
Cc1nn(C(C)C(=O)NCc2ccccc2F)c(=O)c2nn(-c3ccccc3)c(C)c12 (configuration not stated),-3.0,-13.2%,-0.7,-0.7%,i,i
Cc1nn(C(C)(C)C)c(NC(=O)c2ccccc2)c1C#N,-6.0,10.4%,-14.7,-3.9%,i,i
CCn1c(SCc2c(F)cccc2Cl)nc(=O)c2c(C(=O)OC)cc(C3CC3)nc21,7.0,.,.,.,i,i
CCOc1cc(C)c(C(C)C)cc1S(=O)(=O)NCc1ccccn1,10.2,0.8%,5.5,9.4%,i,9.2µM*
O=C(NCCCN1CCCC1=O)c1cc(S(=O)(=O)N2CCOCC2)ccc1Cl,2.0,0.3%,-3.2,-2.8%,i,i
COC(=O)c1ccc2c(c1)C(=O)/C(=C/c1ccc(C)cc1)O2,-3.2,82.3%,37.3,19.4%,i,i
O=C(Cn1cc(SCc2ccccc2Cl)c2ccccc21)N1CCCCCC1,-7.4,.,.,.,.,.
Cc1nc(N2C(=O)c3oc4ccccc4c(=O)c3C2c2cccc(OCCC(C)C)c2)sc1C (configuration not stated),13.5,.,.,.,i,i
SMILES,DRD3 agonist,SW480 rereplic,DRD3 antagonist,MCF10A rerep,KB-3-1 tox,KB-V1 cytotox
Cc1ccccc1C(=O)Nc1cccc(C(=O)OCc2cc(=O)n3nc(C4CC4)sc3n2)c1,11.8,.,.,.,i,i
Cc1cccc(-c2nc3c4ccccc4nc(NCc4ccc(Cl)cc4)n3n2)c1,-16.7,.,.,.,.,.
CC(NC(=O)Nc1nnc(C(F)(F)F)s1)(C(F)(F)F)C(F)(F)F,1.8,?,-23.3,11.6µM*,13µM*,i
O=C(Cc1ccccc1[N+](=O)[O-])N1CCN(c2ccc(F)cc2)CC1,19.2,11.6µM*,6.3,8.6%,i,?
CCOC(=O)c1cc(NC(=O)c2ccc(Cl)cc2)c(=O)n2c1oc1ccccc12,6.8,.,.,.,i,i
Nc1nc(N)c2cc([N+](=O)[O-])ccc2n1,2.0,-0.7%,-1.6,0.4%,?,i
CC(C)C(NC(=O)c1ccccc1)C(=O)NC1=NCCS1 (configuration not stated),3.9,7.8%,2.9,?,i,i
COc1ccc(CN2C(=O)c3cccc4cccc2c34)cc1F,3.5,?,3.9,20.6µM*,i,?
COc1ccc(N(CC(O)Cn2c3ccccc3c3ccccc32)S(=O)(=O)c2ccccc2)cc1 (configuration not stated),-5.3,?,-10.8,5.1%,?,23.1µM*
Cc1ccc2c(c1)N(C(=O)c1ccco1)C(C)(C)c1ssc(=S)c1-2,-6.7,-4.1%,?,-5.7%,i,9.2µM*
O=[N+]([O-])c1ccc(CN2CCCCCC2)cc1,-8.0,-7.6%,2.1,7.0%,i,i
O=C(COC(=O)c1ccc(C(F)(F)F)cc1)Nc1cccc(S(=O)(=O)N2CCCCC2)c1,1.4,13.1%,-11.2,0.3%,i,i
CCCC(=O)Nc1cccc(OCc2cc(=O)n3cccc(C)c3n2)c1,-4.7,.,.,.,.,.
Cc1cc(C)cc(NC(=O)CSc2nnc(-c3ccccc3C)o2)c1,5.5,-4.5%,12.0,12.2%,i,11.6µM*
Cc1cc(C)cc(N(CC(=O)N2CCC(C)CC2)S(=O)(=O)c2ccccc2)c1,4.1,?,-2.8,4.1%,i,16.4µM*
CCOc1ccc(CNC(=O)Cn2cc3c(n2)-c2c(oc(C(=O)N4CCOCC4)c2C)CC3)cc1,14.2,.,.,.,.,.
C(=C/c1nccc2c1[nH]c1ccccc12)/c1ccc2c(c1)OCO2,-8.4,20.6µM*,10.5,?,i,i
Cc1cc(Cn2nc(C(=O)NCc3cccc(C(F)(F)F)c3)cc2-c2ccccc2)on1,-15.0,-80.4%,-59.9*,1.3%,i,i
COc1ccc(OC)c(/C=C2\Cc3ccccc3C2=O)c1,.,.,.,.,i,i
COc1ccc(N2CCc3c(C)nc4c(OC)cccc4c32)cc1,-4.7,?,-8.4,?,4.61µM*,?

# Bioassay records as filed in PubChem.
